HCMV inh: inhibitors of human cytomegalovirus; HFF cells, HCMV-luciferase reporter, 72 h; stronger effect = lower value; activity change, negative = inhibition, % at 57.5 µM; 410,000 compounds, 4.5% hits; in the data active = activity change below about -60%; inconclusive = no clear call, values can overlap the other calls; inactive = above about -39%
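Cell-based, HFFs, 1000 cells/well, 16 h 37C; cpds in DMSO + HCMV-luc, MOI 1 PFU/cell; 72 h 37C; OneGlo luminescence after 5 min RT; norm. to buffer vs Salinomycin 10uM.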
HCV inh: inhibitors of hepatitis C virus infection; Huh7.5.1 HCVcc-Cre infection, luciferase reporter, 44 h; Potency, µM (top dose mostly 41.8 µM), for inactives: at the highest dose activity change, negative = inhibition, usual class: inhibitors; 340,000 compounds, 3.4% hits; active = well fitted inhibition curve with a large enough effect; inconclusive = small, poorly fitted or top-dose-only effect, or another doubt; inactive = no such curve, though single readings can be large or run the other way; also: potency is read from the fitted curve at half-maximal effect
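Seed cells (1,000/well) for 4 h; treat with compound and infect with HCVcc-Cre, moi about 0.5. Incubate 44 h, then detect luciferase activity.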
LASV entry inh: blocks Lassa virus binding to or entry into cells. 300,000 compounds, 1.2% hits. Potency, µM (top dose mostly 37.9 µM), inactives show at the highest dose activity change, negative = inhibition, actives largely listed as inhibitors. Lassa virus pseudotype entry inhibition, cell reporter. AID 540256; calls by dose curve; tested in HEK293 cells; also: potency is read from the fitted curve at half-maximal effect; nearly all actives have a fitted effect of over 50% in size
FMDV inh: foot and mouth disease virus antiviral activity | FMDV antiviral cell-based qHTS | Potency, µM (highest dose often 57.9 µM), for the others: at the highest dose activity change, negative = inhibition, usual class: inhibitors | 410,000 compounds, 1.2% hits; calls by dose curve; tested in HEK293T cells; also: read-out not given here; potency is read from the fitted curve at half-maximal effect; nearly all actives have a fitted effect of over 45% in size
MARV entry inh: Marburg virus entry inhibition; Marburg virus pseudotyped entry inhibition, cell reporter; Potency, µM (doses to about 37.8 µM), for the others: top-dose activity change, negative = inhibition, most hits filed as inhibitors; 300,000 compounds, 1.8% hits; calls by dose curve; tested in HEK293 cells; also: potency is read from the fitted curve at half-maximal effect
Numbers without * were called inactive; u = inconclusive; x = no result shown; + = active, no number; ! = not confirmed by another sample; [ ] = another dose, or the depositor's remark. In the library only some 7.9% were active in any assay of this set; here they are far more common. % is scaled to controls: 0 for no effect and ±100 for the full control effect.

SMILES | HCMV inh | HCV inh | LASV entry inh | FMDV inh | MARV entry inh
CCN1CCN(Cc2ccc(NC(=O)c3ccc(C)c(NC(=O)c4nccnc4N)c3)cc2C(F)(F)F)CC1 | -73.3* | 10µM* | x | -3.2% | x
CCCCn1c(-c2ccc(C(C)(C)C)cc2)nc2cc3[nH]c(=O)c(C(C)C)nc3cc21 | 12.0 | -12.6% | x | 35.5µM* | x
CCCCN(CCCC)CCNC(=O)Cn1nc(C)n2c(cc3sccc32)c1=O | -6.2 | x | x | -6.1% | -2.5%[46.1 µM]
CC(=O)Oc1ccc(-c2csc(Nc3ccc(Cl)cn3)n2)cc1 | -8.1 | 11.2µM* | x | 22.9% | x
CCN(Cc1ccccc1)C(=O)COC(=O)c1c(C)nsc1NC | -66.4* | 11.2µM* | x | u | x
CCOc1ccccc1CNS(=O)(=O)c1cnc(N)nc1 | -20.7 | x | 19.2%[46.1 µM] | -12.7% | x
COc1ccc2[nH]c3c(c2c1)CCN1C(=O)C(CC(=O)NCc2ccc(OC)c(OC)c2)C[C@H](C(=O)N2CCOCC2)[C@@]31C (some centres not stated) | 3.5 | 13.1% | x | -18.3% | 2.3%
CC(Sc1nnc2c(n1)[nH]c1ccccc12)C(=O)NC1CCCCC1 (configuration not stated) | -30.0 | 5.62µM* | u | u | 4.47µM*
CC(C)NC(=S)N1CCN(Cc2ccc3c(c2)OCO3)CC1 | -38.0 | -0.2% | 24.8% | -15.4% | 3.2%[46.1 µM]
CSc1nnc(C(C)(C)C)c(=O)n1/N=C/c1ccc(C(C)C)cc1 | -63.3* | 9.8% | -7.0%[46.1 µM] | 7.4% | -4.7%[46.1 µM]
COc1ccc([C@]23Cc4cc(OC)c(OC)cc4[C@H](O2)C2=C(CCCC2=O)O3)cc1 | x | x | x | x | 6.0%[14.2 µM]
CC(=O)c1ccc(NC(=O)c2ccc(S(=O)(=O)N3CCCC3)cc2)cc1 | -11.0 | -7.4% | -9.3% | -23.2% | -0.3%
Cc1cccc2c1c1ccc3c(c1n2C)C(=O)C=CC3=O | 3.3 | -18.4% | x | 14.1µM* | x
COc1ccc([N+](=O)[O-])cc1NC(=O)c1cccs1 | u | 11.2µM* | -2.1%[46.1 µM] | -1.9% | 1.4%[46.1 µM]
CCOC(=O)/C=C/C(=O)Nc1ccc(S(=O)(=O)Nc2c(C)cc(C)cc2C)cc1 | -13.4 | 0.9% | -0.8% | u | u
CC1CN(C(=O)CCC(=O)NCc2cccs2)c2cc(Cl)ccc2O1 (configuration not stated) | 13.7 | x | u | -4.8% | 22.4%[46.1 µM]
COc1ccccc1C(=O)NNC(=O)c1cccc(C)c1 | 71.8 | 5.4% | 4.5% | 36.2% | u
O=C(Nc1ccccc1)Nc1cccn(Cc2c(F)cccc2Cl)c1=O | -18.6 | u | u | 9.0% | u
CCN(CC)CCCNC(=O)c1nn2c(C(F)(F)F)cc(-c3ccccc3)nc2c1Cl | 0.4 | 3.98µM* | x | -16.2% | x
CC[C@H]1Nc2ccc(OC)cc2[C@@H](NS(C)(=O)=O)[C@@H]1C | 1.1 | x | x | x | x
Cn1c(O)c(N=Nc2nc(-c3ccccc3)cs2)c2ccccc21 | 128.6 | 7.0% | 1.3% | 16.5% | u
CCOc1ccc(NC(=O)CSc2nnc(Cn3cnc([N+](=O)[O-])n3)n2CC)cc1 | -67.1* | 5.8% | 10.1% | -3.4% | u
O=C(NC1CCCC1)C(c1ccccn1)N(C(=O)c1csnn1)c1ccccc1Cl (configuration not stated) | -65.9* | 13.2% | 1.7% | 14.2% | -1.6%[46.1 µM]
Cc1sc2ncnc(NCCN3CCOCC3)c2c1C | -76.3* | 11.2µM* | -28.8% | u | u
C=CCN(c1ccccc1OC)S(=O)(=O)c1cccc(C(=O)OCC(=O)c2c(N)n(C)c(=O)n(C)c2=O)c1 | -70.5* | u | u | 39.8µM* | u
SMILES | HCMV inh | HCV inh | LASV entry inh | FMDV inh | MARV entry inh
O=C(Nc1ccc(C(=O)OC2CCCCC2)cc1)c1ccncc1 | -77.6* | u | u | -24.8% | u
COc1ccc(-c2cc(C(=O)NCCc3ccccc3)c3c(-c4ccccc4)[nH]nc3n2)cc1 | -82.4* | x | u | 28.8% | x
COc1ccc(NS(=O)(=O)c2ccc3c(c2)N(C(C)=O)CC(C)S3)c(OC)c1 (configuration not stated) | -85.1* | 11.2µM* | x | -0.2% | x
CC(C)Sc1nc2c(c(=O)n(C)c(=O)n2C)n1Cc1ccc(Cl)cc1 | -35.0 | 10µM* | -23.8% | u | -8.2%
COC(=O)c1sccc1S(=O)(=O)N1CCN(c2ccccc2)CC1 | 11.7 | x | u | -28.7% | x
O=C(Nc1nc(NC(=O)c2ccco2)n(-c2ccccc2)n1)c1ccccc1 | -100.0* | u | u | x | u
CCOc1ccccc1-n1c(O)c(C=Nc2ccc(N(CC)CC)cc2)c(=O)[nH]c1=O | -86.9* | -18.4% | u | -31.7% | -25.3%
CCCn1ccc2c(OCC(=O)Nc3cc(C)ccc3C)cccc2c1=O | -3.0 | x | u | -7.6% | x
Cc1ncc2c(c1CNS(=O)(=O)N(C)C)CCN(C(=O)/C=C/c1ccccc1Cl)C2 | x | x | x | -3.4% | x
CC[N+](CC)(CCCCS(=O)(=O)[O-])CCNP1(=O)C=C(c2ccccc2)OC(c2ccccc2)=C1 | -70.4* | 6.5% | x | 2.7% | x
Cc1cnc(-n2ncc(C(=O)N(C)CC3COCCO3)c2C2CC2)nc1-c1cccs1 (configuration not stated) | x | x | x | 48.8% | x
Cc1cc(C)cc(NS(=O)(=O)c2ccc(N3CCCCS3(=O)=O)cc2)c1 | u | x | u | 10.4% | x
COc1ccc(C(=O)N[C@H](C(=O)NCCc2ccc3c(c2)OCCO3)C(C)C)cc1 | 0.0 | -4.0% | x | 0.8% | x
COc1cccc2c1C(=O)c1c(O)c3c(c(O)c1C2=O)C[C@](O)(C(C)=O)C[C@H]3O[C@@H]1C[C@@H](N)[C@@H](O)[C@@H](C)O1 | -100.0* | 8.91µM* | x | -3.6% | x
Cc1ccc(Oc2nnc(-c3ccccc3)c3ccccc23)cc1 | -37.3 | 35.5µM* | 0.3% | 3.4% | 4.7%
C(=C\c1ccccc1)/CN1CCN(C(c2ccnc3ccccc23)c2nnnn2C2CCCC2)CC1 (configuration not stated) | -38.5 | x | x | -2.8% | x
COC(=O)/C=c1\s/c(=C(/C#N)C(=O)NCc2ccco2)n(-c2ccccc2)c1=O | x | x | x | x | -4.1%
COc1cc(/C=N/N=C2/NC(=O)C(Cc3ccc(F)cc3)S2)ccc1O (configuration not stated) | -19.3 | 1.9% | u | 3.1% | u
Cc1ccc(OCC(=O)Nc2ccc(OCc3cc(=O)n4cccc(C)c4n3)cc2)cc1C | -12.7 | x | 4.9%[46.1 µM] | -16.7% | x
COc1ccccc1-c1c(-c2ccc(O)cc2O)n[nH]c1C(F)(F)F | + | u | x | 15.8µM* | x
C/C(=N\NC(=O)c1ccccc1)c1c(C)[nH]n(-c2ccccc2)c1=O | -97.4* | u | -14.8%[46.1 µM] | -3.4% | u
COCCCNC(=O)c1sc2nc(C)c(C(=O)Nc3ccc(C)cc3C)c(-c3ccc(Br)cc3)c2c1N | -17.7 | x | -25.0%[46.1 µM] | -29.2% | u
